Data as given in PubChem BioAssay AID430 (Sanford-Burnham Center for Chemical Genomics, 2006).
In all, about 63,000 compounds went through this assay and about 1,100 (1.7%) were called active. No stated cut-off is given here; in the data, active means cytotoxicity above about 50%; inactive means the rest. What follows is part of a selection rich in actives, with near analogues and random picks from the rest. Entries with a potency or affinity are not part of this list.

Assay: HPDE-C7 pancreatic duct cell viability loss – fluorescence, HTS (AID 430);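 further: cells exposed to compound for 48 hours before viability readout; 0% = vehicle and 100% = reference cytotoxic drug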
Settings: HPDE-C7 pancreatic duct cells viability, at 10 µM, hits give high values

Row | SMILES | cytotoxicity
1 | O=C(OCc1cc2ccccc2[nH]c1=O)c1ccco1 | 20.9% (inactive)
2 | CCOC(=O)c1ccccc1NC(=O)c1c(O)c2ccccc2n(CC)c1=O | -9.2% (inactive)
3 | CCOC(=O)Cc1cc(=O)n(-c2nc3ccccc3s2)[nH]1 | 75.9% (active)
4 | C/C=C/COC(=O)c1[nH]c2c(c1C)C(=O)CC(c1ccc(N(C)C)cc1)C2 (stereo not drawn) | 11.6% (inactive)
5 | Nc1nonc1-c1nc2ccccc2n1CC(=O)NC1CCCC1 | 0% (inactive)
6 | O=C(c1ccccc1)c1ccc(OCC(O)CN2CCOCC2)cc1 (stereo not drawn) | 6.6% (inactive)
7 | Clc1ccccc1CN(Cc1ccccc1)c1ncnc2nc[nH]c12 | 82.7% (active)
8 | CCOC(=O)C1CCCN(C(=O)CN2CCN(Cc3ccc(Cl)cc3)C2=O)C1 (stereo not drawn) | -28.3% (inactive)
9 | CCCc1nc(NC2CCCCC2)c(C#N)c2c1COC(C)(C)C2 | -4.4% (inactive)
10 | COc1ccc(-c2nnc(-c3ccc(N)cc3)o2)cc1 | 2.5% (inactive)
11 | O=C(Nc1cc(C(=O)N2CCOCC2)cc(C(=O)N2CCOCC2)c1)c1cc(F)c(F)cc1Cl | -14.6% (inactive)
12 | O=C(NC1CCCC1)c1cnc2n(c1=O)CCS2 | -10.2% (inactive)
13 | O=C(Nc1ccc(N2CCOCC2)cc1)c1cnsn1 | -19.9% (inactive)
14 | Cc1cccc(C)c1NC(=O)c1cc(S(=O)(=O)N2CCOCC2)ccc1F | -47.4% (inactive)
15 | Cc1cc(=O)[nH]c(-n2nc(C)cc2C)n1 | -1.2% (inactive)
16 | O=C(Nc1nc2c(s1)COc1ccccc1-2)c1cccs1 | 9.6% (inactive)
17 | CCn1c2c(c3cc(Cl)ccc31)CCCC2=O | -0.8% (inactive)
18 | O=c1[nH]nc(Sc2ncnc3sccc23)n1CCc1ccccc1 | 51.5% (active)
19 | O=C(Cc1ccc2c(c1)OCCO2)c1c(O)cc(O)cc1O | 60.9% (active)
20 | CCOC(=O)c1sc(NC(=O)CSc2n[nH]c(-c3ccccc3)n2)c(C#N)c1C | 4.4% (inactive)
21 | O=C1CC(c2cccc(Cl)c2)Cc2nc(N3CCOCC3)ncc21 (stereo not drawn) | -14.6% (inactive)
22 | COc1cccc(C(=O)c2sc(NC(C)C)nc2N)c1 | 70.8% (active)
23 | COc1ccccc1C(=O)N1CCN(c2cccc(Cl)c2)CC1 | -13% (inactive)
24 | NC1(N)OC(CN2C(=O)c3ccccc3C2=O)CS1 (stereo not drawn) | -15% (inactive)
25 | O=C(NCc1ccc2c(c1)OCO2)c1cc2n(n1)C(C(F)(F)F)CC(c1ccc3c(c1)OCO3)N2 (stereo not drawn) | 13.5% (inactive)
26 | O=S(=O)(c1ccccc1)C1(S(=O)(=O)c2ccccc2)CCCC1 | -3.4% (inactive)

Row | SMILES | cytotoxicity
27 | CCSC1=C(C#N)C2(CCCC2)C(C#N)=C(N)N1 | -1.6% (inactive)
28 | Cc1sc2ncnc(Sc3nnnn3-c3ccccc3)c2c1C | 71% (active)
29 | CCOC(=O)C1C2C=CC3(CN(c4cccc(Cl)c4)C(=O)C13)O2 (stereo not drawn) | -0.8% (inactive)
30 | Cc1cccc(-c2nnc(-c3ccc(N)cc3)o2)c1 | -2% (inactive)
31 | CCOc1cc(C2NC(=O)NC(C)=C2C(=O)OC(C)CC)cc(Br)c1O (stereo not drawn) | 3.2% (inactive)
32 | Oc1ccc(N=Cc2ccc(O)c(O)c2)cc1 | 18% (inactive)
33 | Cc1cccc(NC(=O)Nc2ccc(C#N)cc2)n1 | -0.1% (inactive)
34 | COc1ccc(C(=O)c2ccc(N3CCOCC3)cc2)c(OC)c1 | 7.3% (inactive)
35 | CC(C)c1nc2sc3c(SCC(=O)NCc4ccco4)ncnc3c2c2c1CCC2 | 5.7% (inactive)
36 | O=C(c1cc2sccc2n1Cc1ccccc1)N1CCc2ccccc21 | 9.3% (inactive)
37 | O=C(COc1ccccc1)Nc1nc2ccccc2[nH]1 | -9.3% (inactive)
38 | CCOC(=O)C1=C(c2ccccc2)NC(SCC(=O)Nc2ccccc2C)=C(C#N)C1c1ccco1 (stereo not drawn) | 32.9% (inactive)
39 | CCN(CC)S(=O)(=O)c1cccc(C(=O)N2CCCCC2)c1 | 1.9% (inactive)
40 | COc1cc(CO)cc(-c2cc(CO)cc(OC)c2OC)c1OC | 4% (inactive)
41 | CC(=O)Nc1ccc(C(=O)Nc2ccc(S(=O)(=O)NCC3CCCO3)cc2)cc1 (stereo not drawn) | -3.3% (inactive)
42 | O=C(Nc1ccccc1N1CCN(c2ccc(F)cc2)CC1)C1CCCCC1 | -6.3% (inactive)
43 | COc1ccc(C(NC(=O)c2ccco2)c2ccc(OC)c(OC)c2)cc1OC | -8.3% (inactive)
44 | O=C(NCCN1CCc2ccccc2C1)Nc1ccc(F)cc1 | -10.7% (inactive)
45 | CCn1cnc2c1c(=O)n(CC(=O)Nc1cc(C)on1)c(=O)n2Cc1ccccc1 | 0% (inactive)
46 | COc1ccccc1N1CCN(C(=O)Nc2cccc(C)c2)CC1 | -2.6% (inactive)
47 | CCOC(=O)Oc1ccc2oc(=O)cc(C)c2c1 | 4.4% (inactive)
48 | N#CC1=C2SCN(c3ccccc3)CN2C(=O)CC1c1cccs1 (stereo not drawn) | -3.1% (inactive)
49 | CC(C)Cn1c(=O)c(C(=O)Nc2cnccn2)c(O)c2ccccc21 | 29.3% (inactive)
50 | O=C(O)C1C2CCC(C2)C1C(=O)Nc1nc2ccccc2s1 (stereo not drawn) | -5.1% (inactive)
51 | CCC(C)(C)n1nnnc1C(c1cc2cc(OC)c(OC)cc2[nH]c1=O)N1CCc2ccccc21 (stereo not drawn) | 11.4% (inactive)
52 | O=C(COC(=O)C1CCN(C(=O)c2ccc(Cl)cc2)CC1)c1ccco1 | 1.1% (inactive)

Row | SMILES | cytotoxicity
53 | COc1cccc(CNC(=O)Cn2c(=O)oc3ccccc32)c1OC | -4.3% (inactive)
54 | CC(C(=O)Nc1sccc1C(N)=O)N1C(=O)C2CC=CCC2C1=O (stereo not drawn) | -1.9% (inactive)
55 | COC(=O)c1ccccc1S(=O)(=O)N(Cc1cc2ccc(OC)cc2[nH]c1=O)CC1CCCO1 (stereo not drawn) | -2% (inactive)
56 | COc1ccc(CN(C(=O)c2ccccc2OC)C2CCS(=O)(=O)C2)cc1 (stereo not drawn) | -0.4% (inactive)
57 | Nc1c(S(=O)(=O)c2cccc(Cl)c2)c2nc3ccccc3nc2n1CCN1CCOCC1 | -2% (inactive)
58 | CCOc1ccc2ccccc2c1C(=O)N1CCOCC1 | 2.5% (inactive)
59 | CCCCNC(=O)c1c(N)n(/N=C/c2ccccn2)c2nc3ccccc3nc12 | 50.5% (active)
60 | COc1ccc(-c2nnc(SCc3ncc(-c4ccccc4)o3)o2)cc1 | -2.9% (inactive)
61 | O=C(C1CCN(S(=O)(=O)c2cccc3cccnc23)CC1)N1CCCC1 | -7.2% (inactive)
62 | CCCC(=O)n1nc(-c2ccc(OC)cc2)nc1N | 11.5% (inactive)
63 | CCc1cc2c(N3CCN(c4ccccc4)CC3)ncnc2s1 | 75.1% (active)
64 | CC1CCCCN1S(=O)(=O)c1ccc(NC(=O)c2cccs2)cc1 (stereo not drawn) | 52.1% (active)
65 | CC(C)(C)c1[nH]nc2c1C(c1cccnc1)C(C#N)=C(N)O2 (stereo not drawn) | -9.6% (inactive)
66 | CCC(=O)Nc1nnc(SCC(=O)Nc2ccc(F)cc2)s1 | 2.1% (inactive)
67 | O=C(Cc1ccc(Cl)cc1)Nc1ccccc1CO | -8.9% (inactive)
68 | CCN(CC)c1ccc2cc(-c3nc4ccccc4[nH]3)c(=O)oc2c1 | 30.8% (inactive)
69 | CCOC(=O)c1sc2nc(NC(=O)C3CC3)sc2c1C | 16% (inactive)
70 | COC(=O)CSc1nnc(-c2ccccc2OC)o1 | -25.6% (inactive)
71 | O=C(CSc1nnc(-c2ccco2)o1)NC(=O)C1COc2ccccc2O1 (stereo not drawn) | -12.2% (inactive)
72 | c1ccc2c(c1)[nH]c1c(N3CCSCC3)ncnc12 | 44% (inactive)
73 | CCOC(=O)N1CCN(C(=O)CSc2nnc(-c3cccc(OC)c3)o2)CC1 | -7.7% (inactive)
74 | Cc1nn(CCO)c2c1C(=O)CCC2 | -9.1% (inactive)
75 | CCOc1cc(C2c3c(n[nH]c3C)C(=O)N2c2ccc(Br)cc2)ccc1O (stereo not drawn) | 15.4% (inactive)
76 | CC1CN(c2nc3ccccc3nc2C(C#N)C(=O)OC2CCCCC2)CC(C)O1 (stereo not drawn) | -26.1% (inactive)
77 | COc1ccc(-c2ccc(NCCC3=CCCCC3)nn2)cc1OC | 18.1% (inactive)
78 | CC(C)Cn1c(N)c(C(=O)NCc2cccs2)c2nc3ccccc3nc21 | 63.9% (active)

Row | SMILES | cytotoxicity
79 | Cc1cccc(OCCCC(=O)Nc2ccc3c(c2)OCO3)c1 | 34% (inactive)
80 | O=C(CC(SCc1ccco1)c1ccc(O)cc1)c1cccs1 (stereo not drawn) | 54.4% (active)
81 | Cc1ccc(S(=O)(=O)N(CCC#N)CCN2CCCC2)cc1 | -4.9% (inactive)
82 | Cc1cccc(OCCCN2CCCCCC2)c1 | 19.3% (inactive)
83 | Nc1ccc(-n2c(N)c(C(=O)NCc3ccc4c(c3)OCO4)c3nc4ccccc4nc32)cc1 | 26.7% (inactive)
84 | Cn1c(CNc2ccccc2)nc2ccccc21 | -11.4% (inactive)
85 | CCOc1ccc(C)cc1S(=O)(=O)NC1CCCCC1 | 4.3% (inactive)
86 | CC1=C(C(=O)N(C)C)C(c2ccc(Cl)c(Cl)c2)NC(=O)N1 (stereo not drawn) | -1.2% (inactive)
87 | CC(=O)OCCNc1cc(N2CCN(C)CC2)c2noc3c2c1C(=O)c1ccccc1-3 | 7.3% (inactive)
88 | O=C(CSc1nnc(-c2c[nH]c3ccccc23)o1)N(Cc1ccccc1)c1ccc(F)cc1 | 53.6% (active)
89 | O=C(Nc1ccon1)c1cccc(S(=O)(=O)N2CCCC2)c1 | -18.1% (inactive)
90 | Nc1c(C(=O)NCCN2CCOCC2)c2nc3ccccc3nc2n1CCc1ccccc1 | 7.5% (inactive)
91 | CCOC(=O)c1cnn(-c2ncnc3c2oc2ccccc23)c1N | -2.5% (inactive)
92 | Cc1cccc(NC2=NC3(CCCCC3)N=C(N)N2)c1C | -3.7% (inactive)
93 | Cn1c(C(=O)N2CCCC2)cc2c(=O)n(C)c3ccccc3c21 | 14.1% (inactive)
94 | COc1cc(C2Nc3cccc4cccc(c34)N2)ccc1OC(C)=O | 41.1% (inactive)
95 | CCOc1ccc(NS(=O)(=O)c2cc(Cl)ccc2OC)cc1 | -8.2% (inactive)
96 | COc1ccc(C(=O)OCC(=O)NCc2ccco2)cc1OC | -14.8% (inactive)
97 | Cn1ccnc1Sc1nnnn1-c1ccccc1 | -14.7% (inactive)
98 | Cc1ccc(CC2(O)CC(C)N(C)CC2C)c(C)c1 (stereo not drawn) | 0.1% (inactive)
99 | COc1ccc(N2CCN(C(=O)c3cn(C)c(=O)c4c3c3ccccc3n4C)CC2)cc1 | 10.1% (inactive)
100 | Cc1ccc(-c2ccc(=O)n(CCC(=O)NCCN3CCCCC3C)n2)cc1 (stereo not drawn) | 5.1% (inactive)
101 | CCOc1ccccc1Oc1cn[nH]c1-c1ccc(OC)cc1O | 51.7% (active)
102 | Cc1nn(C(C)(C)C)c(OC(=O)c2cccs2)c1S(=O)(=O)c1ccccc1 | 54.2% (active)
103 | CCCCSc1nc2c(cnn2-c2ccc(F)cc2)c(=O)[nH]1 | -30.5% (inactive)
